Results on 15 molecules are retold here after PubChem BioAssay (NCATS).

Test [1] concerns Es-2. Description: Primary qHTS to identify gynecologic anti-cancer compounds using libraries of approved drugs and bioactive compounds (AID 1345084). Further: nearly all actives have a fitted effect of over 55% in size. The note with it: Gynecologic cancer cell panel viability, ATPlite luminescence, 48 h; series mostly up to 57.5 µM. The gist of the method: (§1)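 Cytotoxicity screen measuring ATP content by luciferase luminescence. Each compound is applied at five concentrations for 48 h at 37 C with 5% CO2.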
(Quantitative high-throughput screening tests each substance at several concentrations.)

In test [2] the test system is HeLa. The description is as above. The note with it: Gynecologic cancer cell panel viability, ATPlite luminescence, 48 h; series mostly up to 57.5 µM. The gist of the method:
as §1
(In general: Cellular ATP, detected with luciferase, serves as a proxy for viable cell number.)

Test [3] concerns Hek293T. Described as above. To be noted: Gynecologic cancer cell panel viability, ATPlite luminescence, 48 h, control line for the selectivity index; series mostly up to 57.5 µM. The gist of the method:
as §1

Test [4] deals with JEG-3. Described as above. To be noted: Gynecologic cancer cell panel viability, ATPlite luminescence, 48 h; series mostly up to 57.5 µM. In outline:
as §1

Test [5] deals with OV90. Described as above. The note with it: Gynecologic cancer cell panel viability, ATPlite luminescence, 48 h; series mostly up to 57.5 µM. In outline: as §1
Test [6] has as its system PA-1. The test is described as above. To be noted: Gynecologic cancer cell panel viability, ATPlite luminescence, 48 h; series mostly up to 57.5 µM. In outline: as §1
Test [7] concerns Tov-21-G. Described as above. The note with it: Gynecologic cancer cell panel viability, ATPlite luminescence, 48 h; series mostly up to 57.5 µM. In outline:
as §1

Test [8] relates to Tov112D. Described as above. To be noted: Gynecologic cancer cell panel viability, ATPlite luminescence, 48 h; series mostly up to 57.5 µM. In outline: as §1
Test [9] in a line: Drug repurposing screens with cells derived from glioblastoma tumor samples (AID 1345199). Further: nearly all actives have a fitted effect of over 40% in size. To be noted: GBM patient neurospheres viability, ATP luminescence, 48 h. The gist of the method:
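Four patient lines of CD133+ GBM neurospheres were screened at several concentrations; hits were retested in those lines plus three slower-growing GBM lines, using 48-hour treatment and ATP-based viability.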

Test [10] deals with SKOV3. Description: Primary qHTS to identify gynecologic anti-cancer compounds using libraries of approved drugs and bioactive compounds (AID 1345084). Further: nearly all actives have a fitted effect of over 55% in size. The note with it: Gynecologic cancer cell panel viability, ATPlite luminescence, 48 h; series mostly up to 57.5 µM. The gist of the method: as §1
[11] abbreviates: at 45.9 µM (top of the series), tumour line B.
Setting [12] is: at 45.9 µM (top of the series), tumour line D.
Where [13] appears, read: at 46 µM (top of the series), tumour line A.
The mark [14] stands for this setting: at 46.1 µM (top of the series), tumour line C.
The mark [15] stands for this setting: at 20 µM (top of the series), tumour line C.
Setting [16] is: at 21.2 µM (top of the series), tumour line B.
Where [17] appears, read: at 21.2 µM (top of the series), tumour line D.
Where [18] appears, read: at 21.3 µM (top of the series), tumour line A.

Results filed as inconclusive are left out. Active and inactive are the calls of the source. The call rests on the fitted dose curve; in most records, active means well fitted curve in the direction sought with a large enough effect; inconclusive means small, poorly fitted or top-dose-only effect, or another doubt; inactive means no such curve, though single readings can be large; an effect the other way counts as inactive or inconclusive.
On the % scale 0 is the no-effect control and ±100 the full control effect; potency means the concentration at half of the fitted maximal effect.

Turning to `O=C(O)CCNC(=O)c1ccc(N=Nc2ccc(O)c(C(=O)O)c2)cc1`, the Potency entry in [1], in [2], in [3], in test [4], in [5] and in [6] was “inactive” each time. Besides, the Potency result in [7] and in test [8] was “inactive” in each case. Besides, the activity, negative = cell killing in test [9] (setting [11]) is -6.99% (inactive); in test [9] (setting [12]), -11.2% (inactive); in [9] (setting [13]), -28% (inactive); in [9] (setting [14]), -6.53% (inactive).
On to `CCCc1cc(=O)[nH]c(=S)[nH]1`, for which the Potency result in [1], in test [2], in test [3], in test [4], in test [5] and in [6] was “inactive” each time. Also, the Potency entry in test [7] and in test [8] was “inactive” each time. Besides, the activity, negative = cell killing in test [9] (setting [11]) was -8.42% (inactive); in test [9] (setting [12]), -9.52% (inactive); in test [9] (setting [14]) it was -10.7% (inactive).
Take `CN(C)[C@@H](CCOc1cccc2ccccc12)c1ccccc1`: the Potency entry in [1], in test [2], in [4], in [6], in test [7] and in [8] was “inactive” throughout.
`CCCOc1ccc2nc(NC(=O)OC)[nH]c2c1`: the Potency in test [1] was 0.631 µM (active); in test [2], 0.282 µM (active); in [4], 1 µM (active); in test [6], 0.282 µM (active); in test [7], 0.316 µM (active); in [8], 0.316 µM (active).
For `O=C(c1ccccc1)c1ccc2n1CCC2C(=O)O` (stereo unspecified), the Potency result in test [1], in [2], in test [3], in test [4], in test [5] and in [6] was “inactive” throughout. For the same molecule, the Potency entry in test [7] and in test [8] was “inactive” throughout. The activity, negative = cell killing in test [9] (setting [15]) was 0.506% (inactive); in [9] (setting [16]), -13.1% (inactive); in test [9] (setting [17]), -2.23% (inactive); in test [9] (setting [18]), -11% (inactive); in test [9] (setting [11]) it was -9.76% (inactive); in test [9] (setting [12]) it was -4.33% (inactive). Moreover, the activity, negative = cell killing in test [9] (setting [14]) is -1.4% (inactive).
On to `CN1CCC(=C2c3ccccc3CCc3sccc32)CC1`, for which the Potency result in test [1], in test [2], in [3], in [4], in test [6] and in [7] was “inactive” throughout. Further, the Potency result in [8] is “inactive”. In addition, the activity, negative = cell killing in [9] (setting [14]) was 4.48% (inactive). Also, the Potency is 3.98 µM (active) in [9] (tumour line A) and 12.6 µM (active) in [9] (tumour line D).
For `O=C(O)c1cc(=O)c2c(OCC(O)COc3cccc4oc(C(=O)O)cc(=O)c34)cccc2o1`, the Potency entry in [1], in test [2], in [3], in [5], in [6] and in [10] was “inactive” in each case. In addition, the Potency result in test [7] and in [8] was “inactive” each time. Further, the activity, negative = cell killing in test [9] (setting [11]) was -3.77% (inactive); in test [9] (setting [12]), -23.3% (inactive); in test [9] (setting [13]), -3.33% (inactive); in test [9] (setting [14]) it was 5.01% (inactive).
For the molecule `CCC[C@@H]1C[C@@H](C(=O)N[C@@H]([C@H]2O[C@H](SC)[C@H](O)[C@@H](O)[C@H]2O)[C@@H](C)O)N(C)C1`, the Potency entry in test [1], in [2], in test [3], in test [4], in test [5] and in test [6] was “inactive” each time. The Potency result in test [7] and in test [8] was “inactive” in each case. The activity, negative = cell killing was -4.01% (inactive) in test [9] (setting [11]), 5.06% (inactive) in test [9] (setting [12]), -2.05% (inactive) in test [9] (setting [13]) and 3.06% (inactive) in test [9] (setting [14]).
Regarding `COc1c2occc2cc2ccc(=O)oc12`, the Potency entry in [1], in test [2], in test [4], in test [5], in [6] and in test [10] was “inactive” each time. Besides, the Potency result in test [7] and in test [8] was “inactive” in each case. Also, the values for the activity, negative = cell killing in test [9] (setting [11]), in test [9] (setting [12]) and in test [9] (setting [14]) were -22.6% (inactive), -10.6% (inactive) and -21.4% (inactive), respectively.
In the case of `NNc1nncc2ccccc12`, the Potency result in [1], in [2], in [3], in test [4], in test [6] and in test [10] was “inactive” in each case. Further, the Potency result in test [7] and in [8] was “inactive” throughout. Besides, the results for the activity, negative = cell killing in test [9] (setting [15]), in test [9] (setting [16]) and in test [9] (setting [17]) were -13.5% (inactive), -20% (inactive) and -12.5% (inactive), respectively.
As for `CC(C)(S)[C@@H](N)C(=O)O`, the activity, negative = cell killing in [9] (setting [11]) is -10.5% (inactive); in test [9] (setting [12]), -6.11% (inactive); in [9] (setting [13]), -3.65% (inactive); in test [9] (setting [14]) it was -16.2% (inactive).
For the molecule `CCOc1cc(CC(=O)N[C@@H](CC(C)C)c2ccccc2N2CCCCC2)ccc1C(=O)O`, the activity, negative = cell killing in test [9] (setting [15]) is -12% (inactive); in test [9] (setting [16]) it was -4.95% (inactive); in test [9] (setting [17]), -25.3% (inactive); in [9] (setting [18]), -13.6% (inactive).
Turning to `Cc1nc(Nc2ncc(C(=O)Nc3c(C)cccc3Cl)s2)cc(N2CCN(CCO)CC2)n1`, the Potency entry in test [2], in [3], in test [4] and in test [8] was “inactive” throughout. Also, the figures for the Potency in [6] and in test [10] were 0.251 µM (active) and 14.1 µM (active), respectively.
As for `O=C1c2ccccc2-c2n[nH]c3cccc1c23`, the activity, negative = cell killing in test [9] (setting [14]) is -13.2% (inactive). The Potency in [9] (tumour line D) was 12.6 µM (active).
As for `O=C(CS(=O)Cc1ccco1)NCC=CCOc1cc(CN2CCCCC2)ccn1` (stereo unspecified), the activity, negative = cell killing in test [9] (setting [11]) is -14.1% (inactive); in test [9] (setting [12]) it was -2.16% (inactive); in [9] (setting [14]), -28% (inactive). Further, the Potency in [9] (tumour line A) was 25.1 µM (active).
